Experimental data from PubChem BioAssay (NCATS).
Records with an inconclusive call do not appear. Where a call stands in place of a potency, no number is given. Activity calls are given as the source filed them. The call rests on the fitted dose curve; in most records, active means well fitted curve in the direction sought with a large enough effect; inconclusive means small, poorly fitted or top-dose-only effect, or another doubt; inactive means no such curve, though single readings can be large; an effect the other way counts as inactive or inconclusive.

Legend:
[1] = qHTS for Inhibitors of Plasmodium falciparum (GB4) proliferation (AID 504315); further: nearly all actives have a fitted effect of over 50% in size; further: potency means the concentration at half of the fitted maximal effect
Summary of the method: (§1)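 Parasite growth measured as SYBR Green DNA fluorescence (ex 485, em 535 nm) after overnight lysis following 72 h culture at 37 °C, 0.3% parasitemia, 2.5% hematocrit. Values normalized against DMSO and 0.29 uM artemisinin controls, with plate-stack correction.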

[2] = qHTS for Inhibitors of Plasmodium falciparum (7G8) proliferation (AID 504316); further: potency means the concentration at half of the fitted maximal effect; nearly all actives have a fitted effect of over 65% in size
Summary of the method: as §1

[3] = qHTS for Inhibitors of Plasmodium falciparum (HB3) proliferation (AID 504318); further: potency means the concentration at half of the fitted maximal effect; nearly all actives have a fitted effect of over 60% in size
Summary of the method: as §1

[4] = qHTS for Inhibitors of Plasmodium falciparum (CP250) proliferation (AID 504320); further: potency means the concentration at half of the fitted maximal effect
Summary of the method: as §1

[5] = qHTS for Inhibitors of Plasmodium falciparum (DD2) proliferation (AID 504314);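 further: parasite DNA measured by SYBR Green fluorescence after red cell lysis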
Summary of the method: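 SYBR Green DNA-fluorescence growth assay: infected RBCs at 0.3% parasitemia, 2.5% hematocrit, 72 h compound exposure, 37C, 5% CO2; overnight lysis with dye at RT; normalized to 0.29 uM artemisinin and vehicle.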

SMILES: COC(=O)C1=C(C(=O)OC)[C@@H]2N(Cc3ccccc3)c3ccccc3[C@@]23C[C@@H](C(=O)OC)N(S(=O)(=O)c2ccc(C(F)(F)F)cc2)C3=N1
- Potency [1]: 536 nM (active)
- Potency [2]: 478 nM (active)
- Potency [3]: 478 nM (active)
- Potency [4]: 536 nM (active)

SMILES: COC(=O)C1=C(C(=O)OC)[C@@H]2Nc3ccccc3[C@@]23C[C@@H](C(=O)OC)N(S(=O)(=O)c2ccc(OC)cc2)C3=N1
- Potency [5]: inactive
- Potency [4]: inactive

SMILES: COC(=O)C1=C(C(=O)OC)[C@@H]2N(C)c3ccc(OC)cc3[C@@]23C[C@@H](C(=O)OC)N(S(=O)(=O)c2ccc(C#N)cc2)C3=N1
- Potency [5]: inactive
- Potency [4]: inactive

SMILES: CC#CCN1c2ccccc2[C@]23C[C@@H](C(=O)OC)N(S(=O)(=O)c4ccc([N+](=O)[O-])cc4)C2=NC(C(=O)OC)=C(C(=O)OC)[C@H]13
- Potency [5]: inactive
- Potency [4]: inactive

SMILES: COc1ccc(O[C@H]2C=C[C@@H](c3ccccc3)O[C@H]2COC(=O)CCC(C)=NO[C@H](C)c2cn([C@H](CO)Cc3ccccc3)nn2)cc1
- Potency [1]: inactive
- Potency [2]: 1510 nM (active)
- Potency [4]: inactive

SMILES: COC(=O)C1=C(C(=O)OC)[C@@H]2N(Cc3ccccc3)c3ccccc3[C@@]23C[C@@H](C(=O)OC)N(S(=O)(=O)c2ccc4c(c2)OCCN4C)C3=N1
- Potency [1]: 1510 nM (active)
- Potency [2]: 1900 nM (active)
- Potency [3]: 1200 nM (active)
- Potency [4]: 1510 nM (active)

SMILES: C=CCN1C=C2C(=O)C(C)(OC(=O)c3cnc4ccccc4n3)C(=O)C=C2C=C1/C=C/COC (configuration not stated)
- Potency [5]: inactive
- Potency [4]: inactive

SMILES: COCOc1c2c(c(OCOC)c3c(OCOC)cccc13)C(=NNS(C)(=O)=O)C1=C2CCCC1
- Potency [1]: inactive
- Potency [2]: 1690 nM (active)
- Potency [4]: inactive
